Results reported in PubChem BioAssay AID1159580 (chemical genetic matrix, 2015).
Out of some 5,500 compounds screened, about 2,000 (36%) were called active. Roughly 18% stayed inconclusive and do not appear here. Cut-off read from the data, not from the text of the source: active = normalized growth mostly below about 0.91 (no sharp cut-off); inconclusive = no clear call, values can overlap the other calls; inactive = mostly above about 0.92. Some of the results follow.

Assay: chemical genetic growth profiling, strain panel (AID 1159580);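 note: tested at 20 µM; growth read once vehicle control cultures reached saturation at 30 °C; 1 = growth at the plate median or of vehicle wells; lower values mean less growth of the strain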
Conditions: S. cerevisiae deletion strains, growth OD

Measured: normalized growth

Cc1onc2c(=O)n(-c3ccccc3)nc(-c3ccccc3)c12
active: locus YHR030C, strain SLT2, active compounds read low 0.517 | locus YJR075W, strain HOC1, active compounds read low 0.622 | locus YLR039C, strain RIC1, active compounds read low 0.57 | locus YLR085C, strain ARP6, active compounds read low 0.769 | locus YLR262C, strain YPT6, active compounds read low 0.574 | locus YMR307W, strain GAS1, active compounds read low 0.568 | locus YNL322C, strain KRE1, active compounds read low 0.929
inactive: locus YAL013W, strain DEP1, active compounds read low 0.98 | locus YBR229C, strain ROT2, active compounds read low 0.983 | locus YCL061C, strain MRC1, active compounds read low 0.98 | locus YDL101C, strain DUN1, active compounds read low 0.954 | locus YDL134C, strain PPH21, active compounds read low 0.981 | locus YDR150W, strain NUM1, active compounds read low 0.934 | locus YEL061C, strain CIN8, active compounds read low 0.968 | locus YGR078C, strain PAC10, active compounds read low 0.947 | locus YHR087W, strain rtc3, active compounds read low 0.978 | locus YJR043C, strain POL32, active compounds read low 1.01 | locus YLR058C, strain SHM2 (second series), active compounds read low 0.984 | locus YML094W, strain GIM5, active compounds read low 0.978 | locus YMR219W, strain ESC1, active compounds read low 0.955 | locus YMR263W, strain SAP30, active compounds read low 0.974 | locus YNL153C, strain GIM3, active compounds read low 1 | locus YNL298W, strain CLA4 (second series), active compounds read low 0.911 | locus YNR030W, strain Alg12, active compounds read low 0.945 | locus YPL055C, strain LGE1, active compounds read low 1.02 | locus YPL241C, strain CIN2, active compounds read low 0.959 | locus YPR135W, strain CTF4, active compounds read low 0.68
